Shown are actives, neighbours in structure and some others; about 4.6% of the full set was active somewhere.
D1 ag = human D1 receptor agonism | P21728 | HEK293 T-REx D1 cells, calcium flux, agonist mode | activation, % at 2 µM | hit rate 1% among 360,000 | AID 504660
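Tetracycline-induced HEK293 TREx D1 cells, force-coupled to calcium signalling, were dye-loaded with a no-wash calcium kit. Compound was pin-added after a 10 s baseline. Fluorescence was read kinetically at 1 cycle/s for 180 s, with calcium rises flagged as agonism.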
D1 antagonist = blocks dopamine activation of the human D1 receptor. P21728. HEK293 TREx D1 cells, calcium flux, dopamine EC80; stronger effect = lower value. activity change, negative = inhibition, % at 10 µM. hit rate 3.2% among 360,000. AID 504652; in the data active = activity change below about -30%
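Calcium flux readout: force-coupled, inducible Hek293 Trex D1 line, cells induced overnight at 30 C with tetracycline, dye-loaded 30–90 min at RT. Antagonism scored against EC80 dopamine challenge given 180 s after compound.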
TRHR agonist = activates the human TRH receptor. hit rate 0.18% among 360,000. TRHR cells, calcium flux fluo-8, FDSS agonist mode. activation, % at 2 µM
Target sequence (P34981 whole entry, looked up): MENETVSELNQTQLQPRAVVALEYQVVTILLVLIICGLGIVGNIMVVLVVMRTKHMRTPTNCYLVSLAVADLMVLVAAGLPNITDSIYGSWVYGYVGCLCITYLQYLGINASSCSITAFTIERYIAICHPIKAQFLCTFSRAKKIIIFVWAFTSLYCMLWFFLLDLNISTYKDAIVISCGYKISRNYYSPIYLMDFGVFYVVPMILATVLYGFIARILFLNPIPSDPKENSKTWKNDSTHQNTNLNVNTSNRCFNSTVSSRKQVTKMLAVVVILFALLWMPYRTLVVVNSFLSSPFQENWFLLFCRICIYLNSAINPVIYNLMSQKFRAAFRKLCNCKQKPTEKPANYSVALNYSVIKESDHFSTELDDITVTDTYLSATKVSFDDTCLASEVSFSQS
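TRHR-expressing cells, plated overnight in medium with 10% serum, were loaded with fluo-8 calcium dye at room temperature. After a 10 s baseline, library compound was pin-added and calcium release was recorded kinetically (ex 480/em 530) as agonist response.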
TRHR enhancer = TRH receptor (human) allosteric enhancement | P34981 | TRHR cells, fluo-8 calcium fluorescence, EC20 TRH enhancement | enhancement, % at 2 µM | hit rate 0.66% among 360,000; in the data active = enhancement above about 30%
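Enhancer read-out: after compound pinning and an initial kinetic agonist-mode read, an EC20 of TRH (10 nM final) was injected and fluo-8 calcium signal (Ex 480/Em 530) followed at 1 s/cycle for 100 cycles in TRHR-expressing cells.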
D1 PAM = enhances dopamine response at the human D1 receptor; AID 504651; potentiation, % at 10 µM; hit rate 0.036% among 360,000; HEK293 TREx D1 cells, calcium flux, dopamine EC20 potentiation; P21728; in the data active = potentiation above about 30%
Of the large screens only hits and unclear results are named; the others gave an inactive call. Cut-off read from the data, not from the text of the source, unless noted: active = activation above about 30%; inactive = the rest.

N#C/C(=N/Nc1ccc(OC(F)(F)F)cc1)C(N)=S	D1 ag 40, D1 antagonist -30
Cc1c(NC(=O)C(C)(C)Oc2ccc(Cl)cc2)cccc1-c1nc2ccccc2o1	none
O=C(Cc1csc(Nc2nc(=S)[nH]c3ccccc23)n1)NCCCN1CCN(c2ccccc2F)CC1	D1 antagonist -86
Cc1ccc(C(=O)N2CCC(C(=O)c3ccc(Cl)cc3)CC2)cc1	D1 antagonist -44
COc1ccc(CNC(=O)CC(C)n2nc(C)cc2C)cc1 (configuration not stated)	none
Cc1ccc(S(=O)(=O)NC(=O)Nc2cccc([N+](=O)[O-])c2)cc1	none
COc1cc(/C=C2/C(=N)N3C(=NC2=O)SN=C3S(C)(=O)=O)ccc1OS(=O)(=O)c1ccccc1	none
CC1CCN(CCn2c(=S)[nH]c3cc4c(cc3c2=O)OCO4)CC1	none
Cn1cc(CNC(=O)COc2ccc(Cl)cc2Cl)cn1	none
CCOC(=O)c1sc(N/N=C/c2ccc(N(C)C)cc2)nc1C	D1 antagonist -47
CC(=O)N1CCc2cc(S(=O)(=O)CCC(=O)N3CCN(c4cccc(C)c4C)CC3)ccc21	none
COc1ccc(N2CCN(CC(=O)Nc3nc(C)cs3)CC2)cc1	D1 antagonist -41
Cc1c(-c2cccc(NC(=O)Nc3ccccc3)c2)nc2ncccn12	D1 antagonist -56.4
O=C(O)C1Cc2c([nH]c3ccccc23)C(c2ccc3c(c2)OCO3)N1 (configuration not stated)	none
CCc1ccccc1NC(=O)Cn1c(=O)ccc2cc(S(=O)(=O)N3CCC(C)CC3)ccc21	none
COc1cc(CNCc2ccc(Br)cc2)cc(OC)c1	D1 ag 82.4
O=[S+]([O-])(c1c(F)cccc1F)N1CCN([S+](=O)([O-])c2cccc3nonc23)CC1	none
CCc1nn2c(=O)cc(COc3ccc(/C=C(\C#N)C(=O)Nc4ccc(C)cc4)cc3)nc2s1	none
CN(C)C(=O)CSc1nnc(CCNC(=O)OC(C)(C)C)o1	D1 antagonist -33
CC(=O)c1cccc(NC(=O)Cn2nc(C(F)(F)F)c3c2CCC3)c1	none
CCN(CC(=O)Nc1ccc(C(=O)Nc2ccc(OC)cc2)cc1)Cc1nc2ccccc2c(=O)[nH]1	D1 antagonist -44
Cc1ccc(O)c(NC(=O)c2cc(-c3ccccc3O)no2)c1	D1 antagonist -31
Cn1c(=O)c2cc(C(=O)N3CCN(c4ccc(Cl)cc4)CC3)sc2c2ccccc21	none
CN(C)CCN(C)Cc1ccccc1Sc1cccc2ccccc12	D1 ag 51.2, D1 antagonist -36.3
CCCn1c(NC(=O)c2cccc(C)c2C)nc2ccccc21	D1 antagonist -49
Cc1onc(-c2ccccc2)c1C(=O)c1c[nH]c(C(=O)NCc2ccncc2)c1	D1 antagonist -89
O=c1oc2cc(O)ccc2cc1-c1nc(-c2ccc(Cl)c(Cl)c2)cs1	D1 ag 46
COc1ccc(CCN2C(=O)CSC2=Nc2ccc(C(C)C)cc2)cc1OC	D1 antagonist -43.4
Cc1ccc(C2C=C(c3ccc(Cl)cc3)Nc3nc(NC(=O)c4ccco4)nn32)cc1 (configuration not stated)	none
COc1ccc(CCNC(=O)Cn2cc(S(=O)(=O)Cc3cccc(Cl)c3)c3ccccc32)cc1OC	none
N#Cc1nc(Nc2cccc([N+](=O)[O-])c2)nc(NC2CCCC2)n1	none
Cc1ccc(C)c(Cn2c3ccccc3c3cnn(CC(=O)NCCCN4CCOCC4)c(=O)c32)c1	D1 antagonist -30.4
CC(OC(=O)c1ccccc1O)C(=O)Nc1ccc(Cl)cn1 (configuration not stated)	none
Cc1nn2c(CN(C(=O)COc3ccccc3)c3ccccc3)nnc2c2ccccc12	TRHR enhancer 40.4
CC(C)CCn1c(/C=C/c2ccccc2)nc2ccccc21	D1 antagonist -32
CCCOc1ccc(-c2cc(C(F)(F)F)c(C#N)c(SCCC(=O)O)n2)cc1	none
O=C(CCCc1ccccc1)NCCC1=CCCCC1	none
c1ccc(Sc2ncnc3c2oc2ccccc23)cc1	D1 antagonist -35.1
CCc1ccc(S(=O)(=O)Nc2ccccn2)cc1	none
Nc1cc[n+](CC(=O)Nc2ccccc2)cc1	none
S=c1[nH]nc(-c2cccnc2)n1-c1ccc2c(c1)OCCO2	D1 antagonist -46
CC(=O)c1ccc(Nc2c3c(c(C#N)c4nc5ccccc5n24)CCC3)cc1	none
Cc1cccc2cc(CN(Cc3ccco3)S(=O)(=O)c3ccc4c(c3)OCCO4)c(=O)[nH]c12	D1 antagonist -50.7
CCCCOc1ccccc1C(=O)N(Cc1sccc1C)C1CCS(=O)(=O)C1 (configuration not stated)	none
CC(C)(C)OC(=O)CC(=O)NNC(=O)c1nc2ccccc2[nH]1	none
CC1=C(C(=O)OC(C)C)C(c2cccnc2)n2ncnc2N1 (configuration not stated)	D1 antagonist -34.3 (no result: D1 PAM)
Cc1sc(NC(=O)C2CCCCC2C(=O)O)c(C(N)=O)c1C (configuration not stated)	D1 antagonist -36.9
Cc1ccc(CS/C(Nc2ccccc2C)=C(\C#N)C(=O)NCc2ccco2)c(C)c1	D1 ag 30.2
C=CCN1C(=O)c2ccccc2C1(O)Cc1ccccc1 (configuration not stated)	none
CC(=O)c1ccc(N2CCN(C(=O)c3cc4c(s3)CCCC4)CC2)cc1	D1 antagonist -34.6
CC1=CC(C)(C)N(C(=O)c2ccccc2)c2ccc(C)cc21	D1 ag 57
Cc1ccc(Nc2nnc(-c3ccc(C)c(S(=O)(=O)N4CCN(C)CC4)c3)c3ccccc23)c(C)c1	D1 antagonist -57
O=C(Cn1c(=O)nc(-c2ccccc2)c2ccccc21)NCCc1ccc(Cl)cc1	none
Cc1cccc(-n2c(N)cc(=O)nc2SCC(=O)Nc2ccc(F)cc2)c1C	none
CCOc1cccc(C2CC(=O)Nc3cc4c(cc32)OCCO4)c1 (configuration not stated)	D1 ag 45, D1 antagonist -32
COc1ccc(NC(=O)c2cc(C(C)=O)n3ccccc23)cc1	none
O=S(=O)(c1ccc(Cl)cc1)N1CCN(C2CCN(Cc3ccccc3)CC2)CC1	none
CC(Nc1nc(N2CCNCC2)nc2ccccc12)c1ccccc1 (configuration not stated)	D1 antagonist -54.1
CC(C)(C)OC(=O)Cc1nnc(-c2nc3ccccc3[nH]2)o1	D1 antagonist -32.8
Cc1cccc(NC(=O)NCCn2c(=O)oc3ccc(C)cc32)c1	none
O=C1NC(=S)N(C(=O)c2ccc(F)cc2)/C1=C/c1ccccc1	D1 ag 80
CCCC[N+](C)(C)CCC(=O)NC(C)(C)CS(=O)(=O)[O-]	D1 antagonist -34
CCn1cc(C(=O)NCc2ccc(Cl)cc2)c(=O)c2cc(S(=O)(=O)N(C)C3CCCCC3)ccc21	none

Screens as filed in PubChem.
